A selection: hits, their analogues and other compounds. The true share with any hit is near 2.3%.
CHO-K1 Ca PAM = nonselective activator or artifact in parental CHO-K1 calcium assay. ATP EC20, Fluo-8 calcium fluorescence; 0% at ATP EC20, 100% at ATP max. 360,000 compounds, 0.02% hits. activation, % at 3 µM;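 active means activation above the run cutoff, the mean activation of all test compounds plus 3 SD, cut at about 40% in these data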;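 further: peak over basal fluorescence ratio in a 140 s read after ATP addition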
CHO-K1 Ca ag = nonselective activator or artifact in parental CHO-K1 cells. AID 602248. Fluo-8 calcium fluorescence; scaled to maximal ATP response, vehicle zero. activation, % at 3 µM. 360,000 compounds, 0.48% hits; in the data active means activation above about 15%;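 further: untransfected CHO-K1 host cells lacking M1 receptor as counterscreen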
M1 ag = activates human CHRM1 receptor; P11229; CHO-K1 hM1, Fluo-8 calcium fluorescence, agonist mode; 0% DMSO, 100% acetylcholine EC100; activation, % at 3 µM; 360,000 compounds, 0.33% hits; AID 588814;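 active means activation above the run's mean compound activation plus 3 SD, cut at about 16% in these data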;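 further: peak over basal fluorescence ratio within a 140 s kinetic read after compound addition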
Target sequence (P11229 whole entry, looked up): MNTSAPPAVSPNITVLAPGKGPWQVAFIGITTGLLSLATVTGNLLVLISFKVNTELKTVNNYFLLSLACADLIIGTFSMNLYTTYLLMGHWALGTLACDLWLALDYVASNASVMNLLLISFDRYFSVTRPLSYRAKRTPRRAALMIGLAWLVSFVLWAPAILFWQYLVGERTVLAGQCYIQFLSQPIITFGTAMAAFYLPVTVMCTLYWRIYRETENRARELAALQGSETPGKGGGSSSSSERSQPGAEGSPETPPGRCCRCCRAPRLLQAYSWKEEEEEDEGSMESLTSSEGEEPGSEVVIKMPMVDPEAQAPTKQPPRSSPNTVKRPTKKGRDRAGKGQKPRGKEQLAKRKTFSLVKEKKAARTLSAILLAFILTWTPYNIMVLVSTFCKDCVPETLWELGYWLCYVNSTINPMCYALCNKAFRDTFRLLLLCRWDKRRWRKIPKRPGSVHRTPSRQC
M1 antag = blocks human M1 muscarinic receptor; CHO-K1 hM1, Fluo-8 calcium fluorescence, ACh EC80 antagonist; inhibition, % at 3 µM; 360,000 compounds, 1.3% hits;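 active means percent inhibition above its own plate's cutoff, namely the mean of that plate's compound wells plus 3 SD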;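 further: peak over basal fluorescence ratio during 140 s after agonist addition; 0% = ACh EC80 plus DMSO and 100% = DMSO alone without agonist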
M1 PAM = potentiates human M1 receptor response to acetylcholine | P11229 | CHO-K1 hM1, Fluo-8 calcium fluorescence, ACh EC20; 0% = ACh EC20, 100% = maximal ACh | activation, % at 3 µM | 360,000 compounds, 0.088% hits | AID 588819; in the data active means activation above about 19%, passing the limit was not always enough
CHO-K1 Ca antag = counter-screen for M1 antagonists: effect in parental CHO-K1 cells; inhibition, % at 3 µM; 360,000 compounds, 0.6% hits; AID 602250; ATP-induced calcium, Fluo-8 fluorescence;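 active means inhibition above a per-plate cutoff, the plate's mean sample inhibition plus 3 SD, cut at about 24% in these data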;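 further: 0% = DMSO plus EC80 ATP and 100% = DMSO alone without ATP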
* = called active by the depositor; . = no result given.

SMILES	CHO-K1 Ca PAM	CHO-K1 Ca ag	M1 ag	M1 antag	M1 PAM	CHO-K1 Ca antag
COc1ccc(CN2CCC(CO)(Cc3cccc(C(F)(F)F)c3)CC2)cc1Cn1cccn1	10.1	7.8	-1.5	23.4*	-17.7	-6.6
CC1(C)CC(=O)C(C=Nc2ccccc2Sc2ccccc2)=C(O)C1	1.2	0.5	-5.9	63.2*	-25.8	-2.6
CCN(Cc1ccccc1)C(=O)c1cc(-c2ccc(OC)c(OC)c2)nc2ccccc12	-6.1	4.9	-3.5	34.8*	-12.1	3.2
COc1ccc(C2N(c3ccccc3)C(=S)N3CCCN23)cc1 (stereo not drawn)	18.8	0.2	-8.8	31.7	-22.1	-4.0
C[C@@H]1CN([C@H](C)CO)C(=O)CCCn2nncc2CO[C@H]1CN(C)Cc1ccc(-c2ccccc2)cc1	-11.0	-0.2	-11.2	-1.4	-6.0	9.6
Cc1ccc(C)c(NC(=O)Nc2ccc3c(c2)OCO3)c1	-15.3	-0.1	-3.8	-16.2	12.2	29.2*
Cc1cc(OCC(=O)Nc2ccc3oc(-c4ccncc4)nc3c2)ccc1Cl	12.8	0.2	-0.7	-6.4	8.4	-4.8
C=C(C)CNC(=S)N/N=C(\C)c1ccc(-n2ccnc2)cc1	11.8	5.2	-2.4	-4.4	-1.8	-19.2
CCCC(=O)N(Cc1cc(=O)[nH]c2ccccc12)c1ccc(C)cc1	21.6	1.7	1.3	56.9*	-28.5	-3.8
COc1ccc(OC)c(-c2nnc3n2N=C(c2ccc(OC(F)F)c(OCC4CC4)c2)CS3)c1	2.1	-0.1	-9.7	39.7*	-30.0	-14.4
COc1ccc(C(CNC(=O)c2oc3ccc(OC)cc3c2C)N2CCCC2)cc1 (stereo not drawn)	-29.8	-0.2	-5.7	14.0	-10.7	30.1*
COc1ccc(NC(=O)COc2cccc3c2OC(C)(C)C3)cc1OC	-22.9	12.4	1.7	31.5*	-19.2	16.8
CCCCc1nc(SCC(=O)N2CCOCC2)c2c(=O)n(C)c(=O)n(C)c2n1	-12.9	0.8	-4.6	-5.2	7.2	6.9
C/C(=N\N1CCN(c2ccccc2)CC1)c1ccccc1O	12.0	0.7	-2.6	2.8	1.3	-3.6
C[C@@H]1CN([C@@H](C)CO)C(=O)CCCn2nncc2CO[C@@H]1CN(C)C(=O)Nc1cccc(C(F)(F)F)c1	-5.1	-0.4	-1.2	-16.2	10.4	26.3*
CCCn1cc(SCC(=O)Nc2cc(C)on2)c2ccccc21	7.6	0.4	-3.4	-25.3	17.2	-8.5
CCCOP(=O)(c1ccc(N(C)C)cc1)C(O)c1ccc(Br)cc1 (stereo not drawn)	5.5	10.5	2.4	-22.9	15.3	-3.1
O=C1NC[C@H](CCCCN2CCN(CC3CCCCC3)C(=O)C2=O)N(CC2CCCCC2)C1=O	13.9	1.2	.	.	.	-20.8
Cn1c(=O)c(C#N)c(-c2ccc(F)cc2)c2cc(C(=O)c3cc(Cl)cc(Cl)c3O)cnc21	-11.1	14.2	3.5	31.4*	-11.8	12.1
Cc1noc(C)c1NC(=O)N(C)C[C@H]1OCc2cnnn2CCCC(=O)N([C@H](C)CO)C[C@H]1C	13.1	0.2	5.2	-21.0	26.6*	-4.7
CCOc1cc(/C=C2\SC(=S)N(C(C(=O)O)c3ccccc3)C2=O)ccc1O (stereo not drawn)	0.3	28.8*	19.1*	8.7	-1.5	9.4
CC(=O)c1ccc(OCc2cc(C(=O)N3CCC(Oc4ccccc4C)CC3)no2)cc1	-15.2	2.5	-1.8	0.1	-6.1	-12.1
CCCOc1cccc(C(=O)N/N=C/c2coc3ccccc3c2=O)c1	-22.7	-0.1	0.0	29.6*	1.2	19.6
C=CCn1c(C)c(C(C)=O)c(N2CCN(C(c3ccccc3)c3ccccc3)CC2)nc1=S	11.0	3.5	-2.9	35.3*	-15.2	-9.4
O=C1NC2c3c(Cl)sc(Cl)c3C(=O)C2O1 (stereo not drawn)	4.0	-0.2	5.0	-27.8	27.9*	-7.9
SMILES	CHO-K1 Ca PAM	CHO-K1 Ca ag	M1 ag	M1 antag	M1 PAM	CHO-K1 Ca antag
COc1ccc(NC(=S)N(CCCN2CCCCCC2)Cc2cccs2)cc1	-4.3	0.0	-5.5	-8.6	6.2	-5.8
COc1ccc(-n2nc(C(=O)NCC(=O)N3CCN(c4ccccn4)CC3)c3ccccc3c2=O)cc1OC	-11.6	5.1	-5.4	36.6*	-13.1	8.5
CC(C)Cn1c(N)c(C(=O)COC(=O)c2cccc(F)c2)c(=O)n(C)c1=O	-2.6	5.6	-0.3	-0.4	5.9	9.2
COc1ccccc1/C=C/C(=O)NNC(=O)c1cccs1	11.5	1.1	-7.3	-3.4	10.6	-20.4
CC(C)c1nnc(NC(=O)CCC(=O)N2CCN(C3CCCCC3)CC2)s1	2.4	0.6	22.0*	9.4	-12.2	-11.5
Cc1ccc(CCNC(=O)c2ccc(CS(=O)(=O)Cc3ccc(F)cc3)o2)cc1	3.0	2.0	0.7	-5.8	10.1	-14.3
Cc1oc(-c2ccccc2F)nc1CS(=O)(=O)CC(=O)NC1CCCC1	-7.3	6.5	-0.8	33.2*	-14.0	10.2
O=C(CN1CCN(C(c2ccccc2)c2ccccc2)CC1)N1CCN(c2ccccc2)CC1	1.9	0.0	-9.6	81.2*	-24.2	0.7
CCCNC(=O)C1(C)CCN(C(=O)c2ccc3sccc3c2)C1 (stereo not drawn)	14.5	0.5	-1.8	-5.3	2.7	-5.2
O=C(Nc1ccccc1N1CCCCC1)C1CCN(C(=O)c2ccc(Cl)cc2)CC1	-9.8	-0.7	-7.7	-10.8	3.5	-5.1
O=C(COc1ccc(Cl)cc1)Nc1cc(S(=O)(=O)N2CCCCC2)ccc1N1CCCCC1	18.6	0.3	-1.8	-12.1	0.7	-9.8
COc1ccc(NS(=O)(=O)c2cccc(C(=O)NCCCN3CCOCC3)c2)cc1	21.4	0.8	0.8	-4.7	0.7	-7.5
CCN1C(=O)/C(=C/C=C2/SCCN2C)SC1=S	1.9	2.5	8.3	-4.0	5.9	11.9
CN(C(=O)CN1C(=O)/C(=C/c2ccccc2Cl)SC1=S)C1CCS(=O)(=O)C1 (stereo not drawn)	10.1	0.4	0.7	4.1	1.7	-9.9
NNC(=O)CCN1CCN(C(c2ccccc2)c2ccccc2)CC1	14.2	0.4	-6.7	61.3*	-15.5	-14.6
O=C(CSc1ccncc1)Nc1ccc2ccccc2c1	8.9	4.2	-5.6	-0.1	8.7	-5.5
CC1(C)CC(=O)C=C(Nc2ccc(C(=O)O)cc2)C1	-5.9	-0.5	-2.0	3.4	-8.1	18.3
CCn1c(NCc2ccco2)nc2ccccc21	11.2	1.9	-6.9	-9.4	7.5	-6.2
C[C@@H]1CN([C@H](C)CO)C(=O)CCCn2cc(nn2)CO[C@H]1CN(C)S(=O)(=O)c1cccs1	-9.3	0.2	-6.4	7.6	-4.5	31.7*
CC1CCCN(CC(=O)Nc2ccc(S(=O)(=O)N3CCCC3)cc2)C1 (stereo not drawn)	-12.3	0.0	-12.4	66.9*	-33.5	2.9
Cn1c(CN2CCCC(C(=O)c3ccc4c(c3)OCO4)C2)nc2ccccc21 (stereo not drawn)	9.4	0.8	-11.5	-6.1	-6.5	-2.0
COc1cc2c(cc1OC)C(c1ccc3c(c1)Cc1ccccc1-3)OC(=O)C2 (stereo not drawn)	17.2	1.8	0.3	2.2	-5.2	-11.6
COc1ccc(C(C(=O)NCC2CCCO2)N(C(=O)CNC(=O)c2ccco2)c2ccccc2)cc1OC (stereo not drawn)	1.8	0.2	-2.1	-1.0	2.1	1.2
CC(Oc1ccccc1)C(=O)N1CCN(c2ncccn2)CC1 (stereo not drawn)	7.2	0.3	-1.1	-9.6	13.7	-6.5

Assay outcomes deposited in PubChem BioAssay by The Scripps Research Institute Molecular Screening Center.
